Here are results for 5 molecules from the supplement of paper PMC4022240.

Test in all cases: peptide microarray binding signal (635 nm), min-max normalized on array (fraction of array maximum); higher = stronger binding
For experiment [1], the target named is T1, HaloTag-ATRX ADD domain (163-292).
T1 chain: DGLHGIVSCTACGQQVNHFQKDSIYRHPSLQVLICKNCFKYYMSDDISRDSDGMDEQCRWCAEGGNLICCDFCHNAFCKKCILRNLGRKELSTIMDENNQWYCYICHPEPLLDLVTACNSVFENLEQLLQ
On the procedure:
(§1)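 Histone 13-mer peptides were synthesized as cellulose conjugates with a C-terminal 20-atom PEG linker and printed in triplicate on nitrocellulose. The sequence given is the unmodified backbone; PTMs (Kme1/2/3, Kac, Sph/Tph, Rme/Rme2a/Rme2s, Rcit) are listed in the label and the 'peptide modifications' condition. Slides were probed at 4 °C for 1 h with biotin-labelled (HQ)5-HaloTag reader fusions (ATRX-ADD, ING2-PHD) then streptavidin-Alexa647, or with rabbit histone antibodies then anti-rabbit Alexa647. The mean 635 nm signal of the triplicate spots was scaled 0-1 between the lowest and highest values on each array.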

Experiment [2] concerns the target HaloTag-ING2 PHD (mouse Ing2 200-280). On the procedure: as §1
Experiment [3] deals with anti-H3K4me3 antibody ab8580. On the procedure:
as §1

Experiment [4] addresses anti-H3K9me3 antibody ab8898. On the procedure:
as §1

The mark [5] stands for this setting: peptide region: H2B 7-19, peptide modifications: H2BK11ac H2BK12ac, binder concentration: 1:2,000 dilution.
The mark [6] stands for this setting: peptide region: H2B 7-19, peptide modifications: H2BK11ac H2BK12ac, binder concentration: 1:10,000 dilution.
[7] abbreviates: peptide region: H2B 7-19, peptide modifications: H2BK11ac H2BK12ac H2BS14ph H2BK15ac, binder concentration: 1:2,000 dilution.
Setting [8] is: peptide region: H2B 7-19, peptide modifications: H2BK11ac H2BK12ac H2BS14ph H2BK15ac, binder concentration: 1:10,000 dilution.
[9] abbreviates: peptide region: H2B 1-13, peptide modifications: H2BS6ph, binder concentration: 1:2,000 dilution.
The mark [10] stands for this setting: peptide region: H2B 1-13, peptide modifications: H2BS6ph, binder concentration: 1:10,000 dilution.
[11] abbreviates: peptide region: H2B 1-13, peptide modifications: H2BK11ac, binder concentration: 1:2,000 dilution.
[12] abbreviates: peptide region: H2B 1-13, peptide modifications: H2BK11ac, binder concentration: 1:10,000 dilution.
[13] abbreviates: peptide region: H2B 7-19, peptide modifications: H2BK11ac H2BS14ph H2BK16ac, binder concentration: 1:2,000 dilution.
The mark [14] stands for this setting: peptide region: H2B 7-19, peptide modifications: H2BK11ac H2BS14ph H2BK16ac, binder concentration: 1:10,000 dilution.

± gives the standard deviation.

B1: H2B 7-19 A P A P Kac Kac G S K K A V T (peptide)
chain: APAPKKGSKKAVT
For the molecule B1, the “peptide microarray binding signal” value worked out at 0.00411 ± 0.00015 in experiment [1] (peptide region: H2B 7-19, peptide modifications: H2BK11ac H2BK12ac, binder concentration: 50 nM); 0.0031 ± 0.001 in experiment [1] (peptide region: H2B 7-19, peptide modifications: H2BK11ac H2BK12ac, binder concentration: 500 nM); 0.00603 ± 0.00082 in experiment [2] (peptide region: H2B 7-19, peptide modifications: H2BK11ac H2BK12ac, binder concentration: 10 nM); 0.00822 ± 0.001 in experiment [2] (peptide region: H2B 7-19, peptide modifications: H2BK11ac H2BK12ac, binder concentration: 100 nM); 0.000245 ± 2.6e-06 in experiment [3] (setting [5]); 0.000913 ± 1.6e-05 in experiment [3] (setting [6]). For the same molecule, the “peptide microarray binding signal” value was found to be 0.000906 ± 4.5e-05 in experiment [4] (setting [5]) and 0.00127 ± 1.3e-05 in experiment [4] (setting [6]).

B2: H2B 7-19 A P A P Kac Kac G Sph Kac K A V T (peptide)
chain: APAPKKGSKKAVT
For the molecule B2, the “peptide microarray binding signal” value in experiment [1] (peptide region: H2B 7-19, peptide modifications: H2BK11ac H2BK12ac H2BS14ph H2BK15ac, binder concentration: 50 nM) stood at 0.001661 ± 1.4e-05; in experiment [1] (peptide region: H2B 7-19, peptide modifications: H2BK11ac H2BK12ac H2BS14ph H2BK15ac, binder concentration: 500 nM) it was 0.00238 ± 7.1e-05; in experiment [2] (peptide region: H2B 7-19, peptide modifications: H2BK11ac H2BK12ac H2BS14ph H2BK15ac, binder concentration: 10 nM) it was 0.002447 ± 1.4e-05; in experiment [2] (peptide region: H2B 7-19, peptide modifications: H2BK11ac H2BK12ac H2BS14ph H2BK15ac, binder concentration: 100 nM), 0.000709; in experiment [3] (setting [7]), 0.000774 ± 0.00015; in experiment [3] (setting [8]), 0.000685 ± 7.2e-06. For the same molecule, the “peptide microarray binding signal” value is 0.000242 ± 2.5e-06 in experiment [4] (setting [7]) and 0.000461 in experiment [4] (setting [8]).

B3: H2B 1-13 P E P A K Sph A P A P K K G (peptide)
chain: PEPAKSAPAPKKG
As for B3, the “peptide microarray binding signal” value amounted to 0.00342 ± 3.7e-05 in experiment [1] (peptide region: H2B 1-13, peptide modifications: H2BS6ph, binder concentration: 50 nM); 0.00543 ± 0.00012 in experiment [1] (peptide region: H2B 1-13, peptide modifications: H2BS6ph, binder concentration: 500 nM); 0.00346 ± 0.00017 in experiment [2] (peptide region: H2B 1-13, peptide modifications: H2BS6ph, binder concentration: 10 nM); 0.00425 ± 0.00022 in experiment [2] (peptide region: H2B 1-13, peptide modifications: H2BS6ph, binder concentration: 100 nM); 0.00245 ± 6.6e-05 in experiment [3] (setting [9]); 0.000799 ± 8.3e-06 in experiment [3] (setting [10]). Moreover, the results for the “peptide microarray binding signal” value in experiment [4] (setting [9]) and in experiment [4] (setting [10]) were 0.00068 ± 1e-05 and 0.000923 ± 9.6e-06, respectively.

B4: H2B 1-13 P E P A K S A P A P Kac K G (peptide)
chain: PEPAKSAPAPKKG
For the molecule B4, the “peptide microarray binding signal” value in experiment [1] (peptide region: H2B 1-13, peptide modifications: H2BK11ac, binder concentration: 50 nM) stood at 0.00254 ± 0.00043; in experiment [1] (peptide region: H2B 1-13, peptide modifications: H2BK11ac, binder concentration: 500 nM), 0.001762 ± 1.6e-05; in experiment [2] (peptide region: H2B 1-13, peptide modifications: H2BK11ac, binder concentration: 10 nM), 0.0156 ± 0.012; in experiment [2] (peptide region: H2B 1-13, peptide modifications: H2BK11ac, binder concentration: 100 nM), 0.00113; in experiment [3] (setting [11]) it was 0.000774 ± 9.3e-05; in experiment [3] (setting [12]), 0.000342 ± 3.8e-06. In addition, the results for the “peptide microarray binding signal” value in experiment [4] (setting [11]) and in experiment [4] (setting [12]) were 0.000302 ± 1.1e-05 and 0.000404 ± 4.4e-06, respectively.

B5: H2B 7-19 A P A P Kac K G Sph K Kac A V T (peptide)
chain: APAPKKGSKKAVT
Regarding B5, the “peptide microarray binding signal” value worked out at 0.00207 ± 8.4e-05 in experiment [1] (peptide region: H2B 7-19, peptide modifications: H2BK11ac H2BS14ph H2BK16ac, binder concentration: 50 nM); 0.00281 ± 2.2e-05 in experiment [1] (peptide region: H2B 7-19, peptide modifications: H2BK11ac H2BS14ph H2BK16ac, binder concentration: 500 nM); 0.00227 ± 3.4e-05 in experiment [2] (peptide region: H2B 7-19, peptide modifications: H2BK11ac H2BS14ph H2BK16ac, binder concentration: 10 nM); 0.00128 ± 1.3e-05 in experiment [2] (peptide region: H2B 7-19, peptide modifications: H2BK11ac H2BS14ph H2BK16ac, binder concentration: 100 nM); 0.000396 ± 1.2e-05 in experiment [3] (setting [13]); 0.000514 ± 5.5e-06 in experiment [3] (setting [14]). Further, the entries for the “peptide microarray binding signal” value in experiment [4] (setting [13]) and in experiment [4] (setting [14]) were 0.000242 ± 6.7e-06 and 0.000461 ± 8.7e-06, respectively.
